The values that follow come from PubChem BioAssay.

Active and inactive are the calls of the source. No rule for the calls is given here.

A short description of this assay: inhibition of Brca1/Bard1 split-luciferase complementation, confirmation, counter-screen for Mdm2/MdmX interaction inhibitor project, luminescence, single concentration (AID 504668). To be noted: Brca1/Bard1 bimolecular luciferase complementation counterscreen, at 8 µM, hits give high values. (Counterscreens check selectivity or assay interference.)
A word on the inhibition: it is how much of the control response was suppressed. Take `CCOC(=O)c1cnc(-n2nc(C)cc2C)nc1NC1CCCCC1`: the inhibition is 30.1% (active).
With `O=C1N(c2ccccc2)C[C@@H]2C[C@@H](c3cc4ccccc4o3)N3CCC[C@@]123` the figure was 35.1% (active); with `CCCOc1ccc(C(=O)C(CN2CCOCC2)c2ccccc2)cc1` (stereo not given), 25.6% (active); with `O=C(Nc1ccc(N2CCCCC2)cc1)c1ccccn1`, 27.9% (active).
For the molecule `C=C1C(O)[C@@H]2O[C@]3(CC[C@H](/C=C/C(C)[C@@H]4CC(C)=CC5(O[C@H](C[C@@](C)(O)CO)CCC5O)O4)O3)CC[C@H]2O[C@@H]1C(O)CC(C)[C@H]1OC2(CCCCO2)CCC1C` (stereo not given in full), the inhibition is 33.4% (active).
`Cc1ccc(-n2nc(C)c(NC(=O)CCl)c2C)cc1C`: the inhibition is 34% (active).
Consider `CC(=O)Oc1c(-c2ccc(Br)o2)oc2ccccc2c1=O`, for which the inhibition is 29.9% (active).
Turning to `Cc1ccc2cccc(NS(=O)(=O)c3ccccc3)c2n1`, the inhibition is 23.1% (active).
With `CCOC(=O)/C(=C\c1cccc(O)c1)c1nc2sc(C)c(C)c2c(=O)[nH]1` the figure was 27% (active); with `O=C(/C=C/c1ccc2ccccc2n1)N1CCN(S(=O)(=O)c2ccccc2F)CC1`, 25.5% (active).
Then `CCOC(=O)c1nc(NNC(=O)c2ccc([N+](=O)[O-])cc2)sc1C`, with 27.4% (active); and `CCCC(O)(CCC)C(=O)NN(C(=O)CCl)c1cccc(C)c1`, with 23.7% (active).
With `Cn1nccc1C(=O)N/N=C/c1c(O)ccc2ccccc12`, the inhibition is 31.1% (active).
Then `CCN(CC)CCNc1cc(C)nc2c1C(=O)C(=O)C=C2N1CCCCC1`, with 28.9% (active).
Then `Cc1ccc(/C=C2\SC(=S)N(CCCC(=O)N3CCOCC3)C2=O)cc1`, with 30.5% (active).
